# In the OligoGym collection:
# Molecular target: CHCHD8
# Assay: pooled miR-30 sensor sort-seq; sequence = guide strand
# Conditions: shRNA
# Note: reference of the scale not given here.
row,Sequence,sensor-assay potency score (higher = more potent)
1,TATGACAGCTGTTTGTGCCAGT,0.271
2,TCATCGTCTTTCTTCACCCGTT,-0.24
3,TCTTCCTCTATAATCTTGCTGG,-0.27
4,TTCCTCTATAATCTTGCTGGGT,-1.07
5,TTGTTCTTGCCTCCTCTGCAGC,-1.04
6,TTCTTCACCCGTTGGGTCCAGG,-0.933
7,TCATGCAATCCTTGAACGCCTG,-0.766
8,TTGCCGCCAGTCCTGGTGCTGG,-1.88
9,TCGTCTTTCTTCACCCGTTGGG,-0.227
10,ATCGTCTTTCTTCACCCGTTGG,-0.879
11,TTGCCTCCTCTGCAGCTCCTCT,-1.69

# Molecular target: CHD2
# Assay: as above
# Conditions: shRNA
row,Sequence,sensor-assay potency score (higher = more potent)
1,TTCTTCTTGAGACCTTTTCTTA,-0.844
2,TTGCACTTGTTGACACTTCATT,-0.8
3,TTGATTGTTGGACCTCTCCTTT,-0.473
4,TTTCATTGGACTTTTTTCCAAG,-0.762
5,TAAGCCTTGATGAACCTTCGGA,0.0623
6,TTTAAAGCTACAAATCGTGGTC,0.518
7,TTATAAGCCTTGATGAACCTTC,0.197
8,TTCAACAAGTAATCCGCTCGGG,0.35
9,TTCCTTAATATTAAATCGCGAT,-0.656
10,TCAACAAGTAATCCGCTCGGGT,-0.663
11,TAGCACCTTATGAAGACTCTGG,-0.21
12,ATAAATTTCTTCTAGCTCCTTC,1.15
13,TTCTTCACATCAGCTATCCGTT,-0.528
14,TTATCTGTGTGGAAAGAGCGGT,-0.167
15,TTTCTTATGAGCCATCTTGTAT,-1.08
16,TTTATCTGTCTCCACCGGCAGA,-1.04
17,TGACACTTCATTCTCTCTCGTT,-0.0754
18,TAAACTGTGATAGAAGTTCATC,-0.983
19,TTTTGCACCAGGAATGAGCTAG,0.429
20,TGCATTGCTGACACACAGCTGT,-0.311
21,TATTACTCTTTCTACTATCTGA,0.18
22,TTGTTTTCCAGGATCGTCCGGC,-0.196
23,TTCTTCTAGCTCCTTCTGCCGC,-0.813

# Molecular target: CHEK1
# Assay: as above
# Conditions: shRNA
row,Sequence,sensor-assay potency score (higher = more potent)
1,TTTTCTTCCATTGATAGCCCAA,-0.419
2,TATCCCATAAGGAAAGACCTGT,-0.371
3,TAAAGAATCGTGTCATTCTTTT,-0.659
4,TAAAGTACCACACATCTTGTTC,-0.726
5,TTCTGGTTTAATATCCCTGTGA,-0.58
6,TTTATTGATACAGATCTCTTTC,0.115
